Source: PubChem BioAssay AID847 (SRMLSC, 2007)
Screen size: about 41,000 compounds; about 190 (0.46%) were called active. This excerpt belongs to a sample that is enriched for actives. Values without a mark were called inactive.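 How the source made its calls: active means viability at or below the median of all test compounds minus 3 SD, in both replicates if run twice (cut at about 45% in these data); inconclusive means duplicate replicates that disagree with each other; inactive means viability above that cutoff in every replicate.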

Experiment: viability loss of SK-BR-3 cells – cell-based, human, 24 h, primary screen (AID 847);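 further: 100% = median untreated cell wells and 0% = median positive control drug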
Conditions: SK-BR-3 viability, CellTiter-Glo ATP luminescence, at 10 µM, active compounds read low

| Structure (SMILES) | viability |
| --- | --- |
| Cc1cccc(N2CC(C)Cn3c2nc2c3c(=O)n(CC(=O)OCc3ccccc3)c(=O)n2C)c1 (stereo not drawn) | 72.3% |
| CCOC(=O)c1ccc(N2C(=O)CC(N3CC(C)OC(C)C3)C2=O)cc1 (stereo not drawn) | 82.9% |
| O=C(Nc1ccon1)c1sc2ccccc2c1Cl | 122% |
| C=CCC(NCCCO)c1cccc(OC)c1OC (stereo not drawn) | 107% |
| O=C1CCCc2c1[nH]c1ccc(Br)cc21 | 94.5% |
| COc1ccccc1N1CCN(C(=O)c2ccc(S(=O)(=O)N3CCCCC3)cc2)CC1 | 123% |
| Cc1nc2cc(-c3ccc(F)cc3)nn2c(N2CCOCC2)c1C | 89.5% |
| CN1CCN(C(=O)C2C3C=CC(C3)C2C(=O)O)CC1 (stereo not drawn) | 109% |
| CS(=O)(=O)N1CCN(C(=O)c2cc3ccccc3oc2=O)CC1 | 82.4% |
| CCOC(=O)N1CCN(C(=O)CN(c2ccc(C)c(C)c2)S(=O)(=O)c2ccccc2)CC1 | 124% |
| c1ccc(-c2nnc(SCc3nc4ccccc4[nH]3)o2)cc1 | 70.7% |
| O=C(COC(=O)c1ccc2c(c1)OCCO2)NCc1ccccc1 | 91.5% |
| c1ccc(-c2[nH]ncc2-c2nc3ccccc3[nH]2)cc1 | 42.9% (active) |
| COc1cc(C(=O)Nc2nccs2)cc(OC)c1OC | 98.8% |
| O=c1[nH]c(-c2ccccc2)c(-c2ccccc2)[nH]1 | 96.3% |
| COC(=O)COc1ccc2oc(=O)cc(C)c2c1 | 87% |
| O=C1Nc2ccccc2C12Nc1ccccc1S2 (stereo not drawn) | 75.9% |
| Cc1cccc(OCc2nnc(SCC(=O)N3CCN(C(=O)c4ccco4)CC3)n2C)c1C | 112% |
| COc1ccc(C2CC(c3ccc(C)cc3)Nc3nc(N)nn32)cc1 (stereo not drawn) | 102% |
| CCN(CC)P(=O)(/C(Cl)=C\Nc1c(C)n(C)n(-c2ccccc2)c1=O)N(CC)CC | 104% |
| CCN(CC)C(=O)CSc1nnc(-c2cnccn2)n1-c1ccc(C)cc1 | 112% |
| CC1Cc2ccccc2N1C(=O)CSc1nnc(-c2ccc(S(=O)(=O)N3CCCCC3)cc2)o1 (stereo not drawn) | 96% |
| COc1ccc(C(=O)N2CCC(C(=O)Nc3cccc(C)c3)CC2)cc1OC | 106% |
| C#CCN1CC(C)/C(=N/O)CC1C (stereo not drawn) | 108% |
| CCOc1ccccc1N(CC(=O)Nc1ccccc1C(=O)OC)S(C)(=O)=O | 114% |
| COc1ccc(C2C(C#N)=C(N)Oc3n[nH]c(C)c32)cc1CN1CCN(c2ccc(F)cc2)CC1 (stereo not drawn) | 67% |

| Structure (SMILES) | viability |
| --- | --- |
| Fc1ccc(OCc2nn3c(Cn4nnc5ccccc54)nnc3s2)cc1 | 59.8% |
| COC(=O)c1ccccc1NC(=O)CSc1ccccn1 | 81.2% |
| CCOc1ccccc1NC(=O)CCc1ccc(C)o1 | 103% |
| COCCCNC(=O)COc1cc(C)c(Cl)c(C)c1 | 104% |
| CCCc1nnc(NC(=O)c2cc(OC)cc(OC)c2)s1 | 81.5% |
| O=C(Nc1ccc2c(c1)nc1n2CCCCC1)c1cc(S(=O)(=O)N2CCOCC2)ccc1Cl | 69% |
| COc1ccc2[nH]c3ccc(OC)cc3c2c1 | 89.2% |
| Cc1ccc(N(CC(O)CN2CCCC2)S(=O)(=O)c2ccccc2)cc1 (stereo not drawn) | 84.9% |
| CCCC(=O)Nc1cc(OCC)c(NC(=O)NC2CCCCC2)cc1OCC | 128% |
| CSc1nc(O)c(Cc2ccccc2)c(=O)[nH]1 | 88.2% |
| O=C(c1cccc(S(=O)(=O)N2CCOCC2)c1)N1CCOCC1 | 94.3% |
| CC(C)C(NC(=O)c1cccc(S(=O)(=O)N2CCOCC2)c1)C(=O)NCCc1ccccn1 (stereo not drawn) | 84.8% |
| OC(COc1ccccc1)Cn1cc(Br)cn1 (stereo not drawn) | 74.7% |
| c1cnc(NC2C3CC4CC(C3)CC2C4)nc1 (stereo not drawn) | 98.3% |
| O=C(CSc1nnnn1C1CCCC1)Nc1ccc2c(c1)OCCO2 | 42.5% (active) |
| Cc1sc2c(c1C)c(=O)n(-c1ccccc1)c1nncn21 | 90.1% |
| N=c1c2c3c(sc2ncn1N)CCCCC3 | 86% |
| CCOC(=O)C1CCCN(C(=O)c2cncc(Br)c2)C1 (stereo not drawn) | 89.5% |
| Cc1ccc(C(=O)NCCNS(=O)(=O)c2ccccc2)cc1 | 104% |
| CCCCn1c(SCC(=O)N2CCC(C(=O)OCC)CC2)nc2cc(S(N)(=O)=O)ccc21 | 89.6% |
| CN(C)c1ccc(CNC23CN4CN(CN(C4)C2)C3)cc1 | 99% |
| O=C(Nc1cccc(C(=O)N2CCCC2)c1)c1ccccc1 | 91.4% |
| CCCCOc1ccc(NC(=O)CSCC(=O)OCC)cc1 | 97.7% |
| Cc1cc(C(F)(F)F)c(C#N)c(SCC(=O)NC2CC2)n1 | 109% |
| CCCC(NS(=O)(=O)c1ccc(OC)cc1)C(=O)O (stereo not drawn) | 97.5% |
| O=C(NCCCNCc1ccccc1)c1ccc(/C=N/O)nc1 | 117% |

| Structure (SMILES) | viability |
| --- | --- |
| C=CCN1C(=O)C(O)(CC(=O)c2ccc(Cl)cc2)c2ccccc21 (stereo not drawn) | 86.7% |
| Cc1cc(Br)ccc1NC(=O)C1CCCO1 (stereo not drawn) | 75.5% |
| Cc1cc(C)c(NC(=O)CS(=O)CC(=O)Nc2cccnc2)c(C)c1 (stereo not drawn) | 79.8% |
| O=C(CSc1ncccn1)NCCc1ccccc1 | 89.6% |
| CC(=O)N1CCC(C(=O)Nc2nc(-c3ccccc3)ns2)CC1 | 96.3% |
| O=C(NCc1cccs1)C1CCN(S(=O)(=O)c2ccc3c(c2)OCCO3)CC1 | 95.3% |
| c1nc(COc2nsnc2N2CCOCC2)cs1 | 90.4% |
| O=S(=O)(NCCNS(=O)(=O)c1ccccc1)c1ccccc1 | 87.2% |
| CCC(=O)Nc1cccc(NC(=O)CSc2nnnn2C2CCCC2)c1 | 69% |
| O=S(=O)(c1ccccc1)N(CC(O)CN1CCCCC1)c1ccccc1 (stereo not drawn) | 93% |
| COC(=O)c1cn(CC(=O)NCc2cccs2)c2ccccc12 | 108% |
| CSCC[C@H](NC(=O)NCCc1ccc(F)cc1)C(=O)O | 79.6% |
| Cn1nnnc1SCC(=O)N1CCN(Cc2ccccc2)CC1 | 103% |
| CCS(=O)(=O)NCCc1ccc(OC)c(OC)c1 | 85.1% |
| COc1ccc(CCNC(=O)CSc2nc(C)nc3c2oc2ccccc23)cc1OC | 131% |
| FC(F)(F)c1cccc(Nc2ncnc3ccccc23)c1 | 90.1% |
| CN1CCN(CC(=O)C23CC4CC(CC(C4)C2)C3)CC1 | 122% |
| Cc1ccc(NC(=O)Cn2nc(C)c3ccccc3c2=O)c(C)c1 | 112% |
| O=C(Cn1c(-c2ccc(Cl)cc2)noc1=O)N1CCN(c2ccccc2F)CC1 | 88.1% |
| Cc1cc(O)ccc1-c1cnc2ccccc2n1 | 92.4% |
| O=C(Nc1ccccc1N1CCN(C(=O)c2ccccc2)CC1)c1ccc2c(c1)OCO2 | 68% |
| CCOC(=O)c1cnc(-n2nc(C)cc2C)nc1-n1nc(C)cc1C | 108% |
| N#Cc1c(NC(=O)CSc2nc3ccccc3c(=O)n2Cc2ccco2)sc2c1CCCC2 | 72.2% |
| COc1ccc(OC)c(NC(=O)CSc2nc(N)c(-c3ccccc3)c(=O)[nH]2)c1 | 98.9% |
| O=C(CSc1nnnn1-c1ccc2c(c1)CCC2)Nc1ccc2c(c1)OCCO2 | 86.1% |
| C=CCn1c(CSc2nc3ccccc3s2)nnc1SCC(=O)NCc1ccco1 | 125% |

| Structure (SMILES) | viability |
| --- | --- |
| O=C(c1cccs1)N(C(=O)c1cccs1)c1ccccn1 | 75% |
| O=C(c1ccco1)N1CCN(C(=O)C2c3ccccc3Oc3ccccc32)CC1 | 99.4% |
| CCOC(=O)c1sc(NC(=O)c2cc(S(=O)(=O)N3CCOCC3)ccc2C)nc1C | 88.3% |
| Cc1ccc2cc(C#N)c(SCC(=O)NCC3CCCO3)nc2c1C (stereo not drawn) | 82.7% |
| O=C(c1ccco1)N(Cc1nc2ccccc2c(=O)[nH]1)C1CCCC1 | 87.8% |
| COc1cccc(-c2nc(S(=O)(=O)c3ccccc3)c(N3CCOCC3)o2)c1 | 83.1% |
| CCn1nc(NC(=O)c2ccco2)c2cc3ccc(C)cc3nc21 | 79.8% |
| O=C(c1cccc(C(=O)N2CCc3ccccc32)n1)N1CCc2ccccc21 | 101% |
| O=C(Nc1nn(Cc2ccccc2F)cc1Br)c1cccs1 | 98.6% |
| COc1ccc(CSc2nc(N3CCOCC3)c3c(c2C#N)CC(C)(C)OC3)cc1 | 76.6% |
| COC(=O)Nc1c(C)n(C)n(-c2ccccc2)c1=O | 104% |
| O=S(=O)(O)c1nc2ccccc2n1Cc1ccc(Cl)cc1Cl | 98.8% |
| O=C(NCc1cccnc1)c1cn(-c2ccccc2)nc1-c1cccs1 | 74.3% |
| CC(C)NS(=O)(=O)c1ccc(OCC(=O)Nc2ccc3c(c2)OCCO3)cc1 | 86.3% |
| CCOc1ccc2nc(NCCNS(=O)(=O)c3ccccc3)c(C#N)cc2c1 | 73.4% |
| CC(=O)CCS(=O)(=O)c1ccc(C)c(C)c1 | 73.8% |
| CCc1nc2oc3ccccc3c(=O)c2c(=O)n1Cc1ccc(OC)cc1 | 84.3% |
| CC(=O)c1cc(-c2ccccc2)[nH]c1N1CCCC1 | 89.9% |
| CCN(CC)C(=O)CSc1nnc(-c2cccc(OC)c2)o1 | 88.1% |
| Cc1cc(C)n2nc(C(=O)Oc3ccc4c(c3)OCO4)nc2n1 | 86.1% |
| CC(=O)Nc1ccc(S(=O)(=O)Nc2cccc(NC(=O)C(C)(C)C)c2)cc1 | 84.7% |
| O=C(Oc1ccccc1)c1ccc2nccnc2c1 | 80.4% |
| Cc1ccc2[nH]c(=O)c(COC(=O)c3ccccn3)cc2c1 | 100% |
| CCOC(=O)Cc1csc(NC(=O)Nc2ccccc2)n1 | 111% |
| c1ccc2c(NCC3CCCO3)nc(-c3ccncc3)nc2c1 (stereo not drawn) | 101% |
